# Source: PubChem BioAssay (NCI)
# Compounds without any hit were thinned out: in the full panel of roughly 83,000, 20% have a hit.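 Single-concentration screen, 48 h exposure, 96-well plates. Endpoint: percent growth. Below 10 = active.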 Unmarked numbers belong to inactive results. Active and inactive are the calls of the source.
# Key:
# Test in all cases: NCI-60 one-dose screen, 48 h (100 = growth as untreated, 0 = no growth, -100 = all killed)
# Conditions in all cases: 10 µM unless noted
# T-47D breast = tested on: T-47D breast
# BT-549 breast = tested on: BT-549 breast
# MDA-MB-435 melanoma = tested on: MDA-MB-435 melanoma
# SW-620 colon = tested on: SW-620 colon
# MCF7 breast = tested on: MCF7 breast
# HCT-116 colon = tested on: HCT-116 colon
# HCC-2998 colon = tested on: HCC-2998 colon
# KM12 colon = tested on: KM12 colon
Compound,growth (T-47D breast),growth (BT-549 breast),growth (MDA-MB-435 melanoma),growth (SW-620 colon),growth (MCF7 breast),growth (HCT-116 colon),growth (HCC-2998 colon),growth (KM12 colon)
COc1ccc(Cn2cc3c(c2-c2cc(OC)c(OC)c(OC)c2)CCCc2cnoc2-3)cc1N,51.5%,68.2%,-45.3% (active),29.6%,15.2%,24.1%,49%,26.1%
COc1cc(/C=C2\SC(=O)NC2=O)ccc1OCC(=O)Nc1ccc(C(=O)/C=C/c2cc3ccccc3nc2Cl)cc1,66.3%,72.9%,83.6%,96.6%,20.9%,-62% (active),103%,91.6%
COc1ccc(-c2nc(SCCC(C)C)nc(N/N=C\c3ccc(O)cc3)c2C#N)cc1,76.7%,67.5%,49.5%,54.1%,40.3%,39.6%,86.8%,67%
CN1CCN(Cc2ccc(NC(=O)c3cncc(C#Cc4cnc5ccc(O[C@H]6CCOC6)nn45)c3)cc2C(F)(F)F)CC1,16.2%,-33.9% (active),-86.8% (active),-32.4% (active),-62.6% (active),-88.1% (active),-61.3% (active),-52.3% (active)
N#Cc1ccc(S(=O)(=O)Nc2ccc(-c3cnc(N)[nH]3)cc2)cc1,101%,107%,108%,102%,90.7%,107%,105%,103%
CCn1c2ccc(/C=N/OCCCN(C)C)cc2c2cc(/C=N/OCCCN(C)C)ccc21,105%,60.9%,-48.9% (active),-47.3% (active),-92% (active),-72.2% (active),-49.4% (active),17.1%
CCCC(=O)NC(c1cccnc1)c1ccc2c(C)ccnc2c1O (stereo not drawn),20.7%,26.2%,30.6%,28.6%,-2.74% (active),16.7%,24%,20%
O=C(Cn1cc(CN2C(=O)c3ccc([N+](=O)[O-])cc3C2=O)nn1)Nc1ccccc1Br,104%,115%,109%,97.4%,94.3%,98.8%,101%,102%
Cc1cc2nc(C(Cl)Cl)nc(-c3ccco3)n2n1,79.2%,93.3%,89.4%,54.1%,46%,74%,58.7%,25.4%
O=C(CN1C(=O)S/C(=C\c2ccccc2)C1=O)Nc1ccc(C(=O)/C=C/c2cc3ccccc3nc2Cl)cc1,54.6%,60.9%,82.9%,98%,26.6%,-64.1% (active),97.8%,87.7%
N/C(=N\OC(=O)CSc1nc2ccccc2s1)c1ccc2ccccc2c1,97.7%,100%,104%,100%,94.2%,103%,107%,103%
COc1cc2c3c(n(CCCN4CCC[C@H]4C(N)=O)c(=O)c2cc1OC)-c1cc2c(cc1C3=O)OCO2,-11.4% (active),27.3%,31.8%,19.7%,-0.242% (active),5.37% (active),30.5%,26.1%
CCOC(=O)c1c(NCC(=O)Nc2ccc(Br)cc2)sc2c1CCCC2,30.9%,23.9%,42.9%,8.98% (active),11.9%,7.99% (active),67.9%,70.2%
CCCC(=O)NC(c1cccnc1)c1cc(Cl)c2cccnc2c1O (stereo not drawn),27.7%,68.8%,38.1%,26%,12.5%,29.1%,51.2%,30.7%
O=C(NCCCNc1cc(-c2cn(-c3ccccc3)nc2-c2cccc(O)c2)ccn1)Nc1cccc(C(F)(F)F)c1,39.2%,68.8%,31.7%,12.4%,23.7%,23.1%,-34.7% (active),10.7%
CC(C)N=C(N/C(N)=N/c1nc2ccccc2s1)NC(C)C,58.4%,70%,35.9%,33.3%,43.2%,17.7%,76.9%,65.9%

Compound,growth (T-47D breast),growth (BT-549 breast),growth (MDA-MB-435 melanoma),growth (SW-620 colon),growth (MCF7 breast),growth (HCT-116 colon),growth (HCC-2998 colon),growth (KM12 colon)
COc1ccc([C@@H]2[C@@H](O)C(=O)N2c2cc(OC)c(OC)c(OC)c2)cc1,67.1%,-13.4% (active),-28.6% (active),19.4%,11.9%,3.82% (active),21.8%,14%
Cc1cn(-c2cc(NC(=O)c3cncc(C#Cc4cnc5ccc(O[C@@H]6CCOC6)nn45)c3)cc(C(F)(F)F)c2)cn1,-28.6% (active),-96% (active),-83.1% (active),6.01% (active),-52% (active),-95.7% (active),-13.7% (active),-21.5% (active)
CCOC(=O)c1c(NCC(=O)Nc2cccc([N+](=O)[O-])c2)sc2c1CCCC2,-28.2% (active),-57.3% (active),-91.5% (active),-2.82% (active),-12.8% (active),-21% (active),-76.5% (active),-20.4% (active)
COc1cc(-c2noc(C[C@@H](NC(=O)OCc3ccccc3)C(C)C)n2)cc(OC)c1OC,90.2%,105%,106%,98.5%,87.3%,101%,103%,105%
O=C1c2c(c3c4ccc(Br)cc4oc3c3[nH]c4ccccc4c23)C(=O)N1CCO,10.5%,55.3%,59%,47%,18.6%,39.6%,77.8%,65.6%
Nc1nc(N)c2c(n1)NC(c1ccc(Cl)cc1)CC(c1ccc(Nc3nc(NCCO)nc(Nc4ccc(Cl)cc4)n3)cc1)=N2 (stereo not drawn),51.9%,58.3%,5.23% (active),-36.2% (active),-75.1% (active),-84.8% (active),18.6%,11.5%
COc1ccc(N2CCN(C(=O)CSc3ccc(-c4nc5cc(C)c(C)cc5[nH]4)cn3)CC2)cc1,21.5%,32.9%,73.1%,85.5%,42.8%,74.3%,94.2%,53.2%
CCOC(=O)c1ccc(N/C=C/C(=O)c2ccccc2)cc1,84.6%,114%,92.7%,100%,88.2%,96.5%,109%,98.5%
CN1CCN(c2ccc(C(=O)Nc3cccc(-c4cn(-c5ccc(S(N)(=O)=O)cc5)nn4)c3)cc2C(F)(F)F)CC1,74.8%,73.5%,77.7%,50.4%,70.8%,71.4%,88.3%,59.1%
COc1ccc(-c2nc3cc(Cl)c(Cl)cc3n2CC(=O)N=Nc2c(O)[nH]c3ccccc23)cc1,57.8%,78.3%,68.8%,62.4%,45.7%,22.6%,66%,68.2%
O=C1c2c(c3c4cc(Br)ccc4[nH]c3c3ccc4ccccc4c23)C(=O)N1CCN1CCNCC1,61.8%,87.6%,92.5%,-58.4% (active),-73.7% (active),11.2%,51.5%,88.6%
COc1cc(OC)c(S(N)(=O)=O)cc1C(=O)/C=C/c1ccccc1,13.6%,16.7%,9.57% (active),3.85% (active),10.9%,11.7%,22.3%,3.96% (active)
COc1ccc2c(C3=C(c4c[nH]c5ccccc45)C(=O)N(O)C3=O)coc2c1,40.6%,118%,107%,98.6%,44.5%,93.1%,103%,97.6%
COc1ccccc1/C=C/C(=O)c1nnn(-c2ccc(C(=O)O)cc2)c1C,87.9%,96.4%,87.8%,102%,54.2%,68%,102%,93.8%
Nc1c(C(=O)c2ccccc2)sc2nc(-c3cnccn3)cc(-c3cccs3)c12,98.9%,116%,98.9%,105%,90.8%,96.5%,105%,102%
